Data taken from PubChem BioAssay AID1159580 (chemical genetic matrix, 2015).
Among all 5,500 compounds or so, about 2,000 (36%) were called active. Not shown: some 18% with an inconclusive outcome. Cut-off read from the data, not from the text of the source: active = normalized growth mostly below about 0.91 (no sharp cut-off); inconclusive = no clear call, values can overlap the other calls; inactive = mostly above about 0.92. Some of the results follow.

Assay: chemical genetic growth profiling, strain panel (AID 1159580);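 note: tested at 20 µM; growth read once vehicle control cultures reached saturation at 30 °C; 1 = growth at the plate median or of vehicle wells; lower values mean less growth of the strain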
Conditions: growth OD

Measured: normalized growth

NC(N)=NS(=O)(=O)c1ccc(N)cc1
inactive: S. cerevisiae deletion strains, locus YJR066W, strain TOR1, active compounds read low 0.909 | S. cerevisiae deletion strains, locus YKL009W, strain mrt4, active compounds read low 0.993 | S. cerevisiae deletion strains, locus YKL068W, active compounds read low 1 | S. cerevisiae deletion strains, locus YKL085W, strain MDH1 (second series), active compounds read low 1.02 | S. cerevisiae deletion strains, locus YKL085W, strain MDH1, active compounds read low 1.02 | S. cerevisiae deletion strains, locus YKL160W, strain elf1, active compounds read low 0.996 | S. cerevisiae deletion strains, locus YKL190W, strain CNB1, active compounds read low 1.01 | S. cerevisiae deletion strains, locus YKR001C, strain vps1, active compounds read low 1.01 | S. cerevisiae deletion strains, locus YKR026C, strain gcn3, active compounds read low 0.955 | S. cerevisiae deletion strains, locus YKR091W, strain srl3, active compounds read low 0.991 | S. cerevisiae deletion strains, locus YLL001W, strain dnm1, active compounds read low 0.998 | S. cerevisiae deletion strains, locus YLL026W, active compounds read low 0.991 | S. cerevisiae deletion strains, locus YLL041C, strain sdh2, active compounds read low 0.973 | S. cerevisiae deletion strains, locus YLR027C, strain aat2, active compounds read low 0.974 | S. cerevisiae deletion strains, locus YLR039C, strain RIC1, active compounds read low 1.02 | S. cerevisiae deletion strains, locus YLR058C, strain SHM2, active compounds read low 1.02 | S. cerevisiae deletion strains, locus YLR102C, strain apc9, active compounds read low 0.986 | S. cerevisiae deletion strains, locus YLR113W, strain HOG1, active compounds read low 0.967 | S. cerevisiae deletion strains, locus YLR221C, strain rsa3, active compounds read low 0.984 | S. cerevisiae deletion strains, locus YLR258W, strain gsy2, active compounds read low 0.998 | S. cerevisiae deletion strains, locus YLR262C, strain YPT6 (second series), active compounds read low 0.984 | S. cerevisiae deletion strains, locus YLR262C, strain YPT6, active compounds read low 1.03 | S. cerevisiae deletion strains, locus YLR268W, strain sec22, active compounds read low 0.996 | S. cerevisiae deletion strains, locus YLR320W, strain mms22, active compounds read low 0.992 | S. cerevisiae deletion strains, locus YLR330W, strain CHS5, active compounds read low 1.01 | S. cerevisiae deletion strains, locus YLR342W, strain FKS1 (second series), active compounds read low 1.01 | S. cerevisiae deletion strains, locus YLR342W, strain FKS1, active compounds read low 0.977 | S. cerevisiae deletion strains, locus YLR357W, strain rsc2, active compounds read low 0.986 | S. cerevisiae deletion strains, locus YLR370C, strain arc18, active compounds read low 0.981 | S. cerevisiae deletion strains, locus YLR371W, strain rom2, active compounds read low 0.993 | S. cerevisiae deletion strains, locus YLR384C, strain iki3, active compounds read low 0.995 | S. cerevisiae deletion strains, locus YLR418C, strain cdc73, active compounds read low 0.994 | S. cerevisiae deletion strains, locus YML016C, strain PPZ1, active compounds read low 1.01 | S. cerevisiae deletion strains, locus YML032C, strain rad52, active compounds read low 0.987 | S. cerevisiae deletion strains, locus YML120C, strain ndi1, active compounds read low 0.978 | S. cerevisiae deletion strains, locus YML124C, strain tub3, active compounds read low 0.992 | S. cerevisiae deletion strains, locus YMR058W, strain fet3, active compounds read low 0.984 | S. cerevisiae deletion strains, locus YMR078C, strain ctf18, active compounds read low 0.997 | S. cerevisiae deletion strains, locus YMR125W, strain sto1, active compounds read low 0.966 | S. cerevisiae deletion strains, locus YMR129W, active compounds read low 0.997 | S. cerevisiae deletion strains, locus YMR205C, strain PFK2, active compounds read low 1 | S. cerevisiae deletion strains, locus YMR223W, strain ubp8, active compounds read low 0.996 | S. cerevisiae deletion strains, locus YMR231W, strain pep5, active compounds read low 1 | S. cerevisiae deletion strains, locus YMR307W, strain GAS1, active compounds read low 1.03 | S. cerevisiae deletion strains, locus YNL067W, strain RPL9B, active compounds read low 1.03 | S. cerevisiae deletion strains, locus YNL071W, strain lat1, active compounds read low 0.986 | S. cerevisiae deletion strains, locus YNL128W, strain TEP1, active compounds read low 1.03 | S. cerevisiae deletion strains, locus YNL153C, strain GIM3, active compounds read low 1.04 | S. cerevisiae deletion strains, locus YNL183C, strain NPR1, active compounds read low 0.918 | S. cerevisiae deletion strains, locus YNL209W, strain ssb2, active compounds read low 0.993 | S. cerevisiae deletion strains, locus YNL233W, strain BNI4, active compounds read low 1.03 | S. cerevisiae deletion strains, locus YNL248C, strain rpa49, active compounds read low 0.972 | S. cerevisiae deletion strains, locus YNL250W, strain rad50, active compounds read low 0.987 | S. cerevisiae deletion strains, locus YNL271C, strain bni1, active compounds read low 0.985 | S. cerevisiae deletion strains, locus YNL298W, strain CLA4, active compounds read low 0.994 | S. cerevisiae deletion strains, locus YNL307C, strain MCK1, active compounds read low 0.987 | S. cerevisiae deletion strains, locus YNL322C, strain KRE1 (second series), active compounds read low 0.967 | S. cerevisiae deletion strains, locus YNR049C, strain mso1, active compounds read low 0.981 | S. cerevisiae deletion strains, locus YNR052C, strain pop2, active compounds read low 0.986 | S. cerevisiae deletion strains, locus YOL006C, strain TOP1, active compounds read low 1.09 | S. cerevisiae deletion strains, locus YOL012C, strain htz1 0.841 | S. cerevisiae deletion strains, locus YOL147C, strain pex11, active compounds read low 0.992 | S. cerevisiae deletion strains, locus YOR001W, strain rrp6, active compounds read low 0.986 | S. cerevisiae deletion strains, locus YOR061W, strain CKA2, active compounds read low 1.02 | S. cerevisiae deletion strains, locus YOR069W, strain VPS5, active compounds read low 1.01 | S. cerevisiae deletion strains, locus YOR070C, strain gyp1, active compounds read low 0.979 | S. cerevisiae deletion strains, locus YOR080W, strain dia2, active compounds read low 0.985 | S. cerevisiae deletion strains, locus YOR083W, strain WHI5, active compounds read low 0.979 | S. cerevisiae deletion strains, locus YOR106W, strain vam3, active compounds read low 0.976 | S. cerevisiae deletion strains, locus YOR136W, strain idh2, active compounds read low 0.986 | S. cerevisiae deletion strains, locus YOR144C, strain elg1, active compounds read low 0.99 | S. cerevisiae deletion strains, locus YOR184W, strain ser1, active compounds read low 1.02 | S. cerevisiae deletion strains, locus YOR231W, strain MKK1, active compounds read low 0.98 | S. cerevisiae deletion strains, locus YOR265W, strain rbl2, active compounds read low 0.979 | S. cerevisiae deletion strains, locus YOR270C, strain vph1, active compounds read low 0.973 | S. cerevisiae deletion strains, locus YOR290C, strain snf2, active compounds read low 0.992 | S. cerevisiae deletion strains, locus YOR316C, strain cot1, active compounds read low 0.993 | S. cerevisiae deletion strains, locus YPL051W, strain arl3, active compounds read low 0.997 | S. cerevisiae deletion strains, locus YPL055C, strain LGE1, active compounds read low 1.07 | S. cerevisiae deletion strains, locus YPL078C, strain atp4, active compounds read low 0.994 | S. cerevisiae deletion strains, locus YPL106C, strain sse1, active compounds read low 0.953 | S. cerevisiae deletion strains, locus YPL240C, strain hsp82, active compounds read low 0.991 | S. cerevisiae deletion strains, locus YPL256C, strain CLN2, active compounds read low 0.953 | S. cerevisiae deletion strains, locus YPR119W, strain clb2, active compounds read low 0.994 | S. cerevisiae deletion strains, locus YPR141C, strain kar3, active compounds read low 0.997 | S. cerevisiae deletion strains, locus YPR163C, strain tif3, active compounds read low 0.997 | S. cerevisiae deletion strains, locus YPR167C, strain met16, active compounds read low 0.993 | S. cerevisiae deletion strains, strain wtn01, active compounds read low 0.988 | S. cerevisiae strains, strain wild type, active compounds read low 1.02
